Where “and” joins values, the source holds several entries; their conditions need not be identical. Equal entries are not always repeated. The whole screen tested about 5,500 compounds, of which about 2,000 (36%) were called active. Not shown: some 18% with an inconclusive outcome. No stated cut-off is given here; in the data, active means normalized growth mostly below about 0.91 (no sharp cut-off); inconclusive means no clear call, values can overlap the other calls; inactive means mostly above about 0.92. The list shows a part of the results.
Test: chemical genetic growth profiling, strain panel (AID 1159580);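 further: tested at 20 µM; growth read once vehicle control cultures reached saturation at 30 °C; 1 = growth at the plate median or of vehicle wells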
Settings: S. cerevisiae deletion strains, growth OD

Measured: normalized growth

Cc1ccc(S(=O)(=O)NC(=O)NN2CC3CCCC3C2)cc1 (configuration not stated)
inactive: locus YAL013W, strain DEP1, stronger effect = lower value 1.01 | locus YAL021C, strain ccr4, stronger effect = lower value 0.996 | locus YAL026C, strain drs2, stronger effect = lower value 0.979 | locus YAL030W, strain snc1, stronger effect = lower value 0.982 | locus YBL061C, strain skt5, stronger effect = lower value 0.981 | locus YBR009C, strain hhf1, stronger effect = lower value 0.976 | locus YBR021W, strain FUR4, stronger effect = lower value 1.01 | locus YBR023C, strain chs3, stronger effect = lower value 0.973 | locus YBR171W, strain sec66, stronger effect = lower value 0.995 | locus YBR229C, strain ROT2, stronger effect = lower value 1.01 | locus YBR231C, strain swc5, stronger effect = lower value 0.984 | locus YBR279W, strain paf1, stronger effect = lower value 0.987 | locus YCL011C, strain gbp2, stronger effect = lower value 0.961 | locus YCL016C, strain dcc1, stronger effect = lower value 0.98 | locus YCL029C, strain bik1, stronger effect = lower value 1.01 | locus YCL069W, strain vba3, stronger effect = lower value 0.993 | locus YCR088W, strain abp1, stronger effect = lower value 0.972 | locus YDL005C, strain med2, stronger effect = lower value 0.98 | locus YDL035C, strain GPR1, stronger effect = lower value 0.946 | locus YDL040C, strain nat1, stronger effect = lower value 0.984 | locus YDL074C, strain BRE1, stronger effect = lower value 1.01 | locus YDL101C, strain DUN1, stronger effect = lower value 1.02 | locus YDL134C, strain PPH21, stronger effect = lower value 0.962 | locus YDL185W, strain tfp1, stronger effect = lower value 1.02 | locus YDL192W, strain arf1, stronger effect = lower value 1.01 | locus YDR001C, strain nth1, stronger effect = lower value 0.968 | locus YDR069C, strain doa4, stronger effect = lower value 0.99 | locus YDR101C, strain arx1, stronger effect = lower value 1 | locus YDR137W, strain rgp1, stronger effect = lower value 0.89 | locus YDR159W, strain sac3, stronger effect = lower value 0.991 | locus YDR162C, strain NBP2, stronger effect = lower value 0.994 | locus YDR195W, strain ref2 0.975 | locus YDR297W, strain sur2, stronger effect = lower value 0.975 | locus YDR318W, strain mcm21, stronger effect = lower value 1.01 | locus YDR334W, strain swr1, stronger effect = lower value 0.959 | locus YDR335W, strain msn5, stronger effect = lower value 0.979 | locus YDR388W, stronger effect = lower value 1.01 | locus YDR392W, strain spt3, stronger effect = lower value 0.974 | locus YDR502C, strain sam2, stronger effect = lower value 0.997 | locus YEL003W, strain gim4, stronger effect = lower value 0.968 | locus YEL037C, strain rad23, stronger effect = lower value 0.986 | locus YEL061C, strain CIN8 (second series), stronger effect = lower value 0.955 | locus YEL061C, strain CIN8, stronger effect = lower value 1 | locus YER015W, strain faa2, stronger effect = lower value 0.975 | locus YER016W, strain bim1, stronger effect = lower value 0.995 | locus YER110C, stronger effect = lower value 1.02 | locus YER111C, strain swi4, stronger effect = lower value 0.972 | locus YER155C, strain BEM2 (second series), stronger effect = lower value 0.977 | locus YER155C, strain BEM2, stronger effect = lower value 1 | locus YER167W, strain BCK2, stronger effect = lower value 1 | locus YFR010W, strain ubp6, stronger effect = lower value 0.986 | locus YGL078C, strain dbp3, stronger effect = lower value 1.01 | locus YGL086W, strain mad1, stronger effect = lower value 0.984 | locus YGL167C, strain pmr1, stronger effect = lower value 0.982 | locus YGL173C, strain kem1, stronger effect = lower value 1 | locus YGL227W, strain vid30, stronger effect = lower value 0.969 | locus YGL240W, strain doc1, stronger effect = lower value 0.969 | locus YGL248W, strain PDE1, stronger effect = lower value 0.995 | locus YGL253W, strain hxk2, stronger effect = lower value 0.987 | locus YGR135W, strain pre9, stronger effect = lower value 1.03 | locus YGR229C, strain SMI1, stronger effect = lower value 1.01 | locus YGR252W, strain gcn5, stronger effect = lower value 1.05 | locus YHR013C, strain ard1, stronger effect = lower value 0.967 | locus YHR027C, strain rpn1, stronger effect = lower value 0.983 | locus YHR030C, strain SLT2, stronger effect = lower value 1 and 0.961 | locus YHR079C, strain IRE1 (second series), stronger effect = lower value 1.01 | locus YHR079C, strain IRE1, stronger effect = lower value 0.966 | locus YHR094C, strain hxt1, stronger effect = lower value 1.01 | locus YHR129C, strain ARP1, stronger effect = lower value 0.992 | locus YHR142W, strain chs7, stronger effect = lower value 0.98 | locus YHR200W, strain rpn10, stronger effect = lower value 1.01 | locus YIL066C, strain RNR3, stronger effect = lower value 1 | locus YIL073C, strain SPO22, stronger effect = lower value 1.05 | locus YIL125W, strain kgd1, stronger effect = lower value 1.01 | locus YIR030C, strain dcg1, stronger effect = lower value 1.03 | locus YJL092W, strain hpr5, stronger effect = lower value 0.954 | locus YJL095W, strain BCK1 (second series), stronger effect = lower value 0.973 | locus YJL095W, strain BCK1, stronger effect = lower value 1.02 and 0.973 | locus YJL115W, strain asf1, stronger effect = lower value 0.945 | locus YJL129C, strain trk1, stronger effect = lower value 0.954 | locus YJL134W, strain LCB3, stronger effect = lower value 1 | locus YJL154C, strain vps35, stronger effect = lower value 0.97 | locus YJL164C, strain tpk1, stronger effect = lower value 0.97 | locus YJL166W, strain qcr8, stronger effect = lower value 0.981 | locus YJL168C, strain set2, stronger effect = lower value 1.01 | locus YJL187C, strain SWE1 (second series), stronger effect = lower value 1 | locus YJL187C, strain SWE1, stronger effect = lower value 0.989

From PubChem BioAssay AID1159580 (chemical genetic matrix, 2015)
